NPC1 prom act – NPC1 promoter activation; Huh7 NPC1 promoter luciferase reporter, 24 h; Potency, µM (highest dose often 9.22 µM), most hits filed as activators; hit rate 2.4% among 320,000; AID 485313; note: nearly all actives have a fitted effect of over 60% in size
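Quantitative HTS used a cell-based reporter: Huh7 cells stably bearing the NPC1 promoter upstream of luciferase were treated with compounds for 24 h, and promoter activation was read as luminescence.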
FLuc modulator – firefly luciferase modulation, counter-screen for miR-21 project | P08659 | purified FLuc, Km substrates, luminescence inhibition | Potency, µM (series often up to 57.5 µM), actives largely listed as inhibitors | hit rate 6.9% among 360,000; note: nearly all actives have a fitted effect of over 55% in size
Target sequence (P08659 whole entry, looked up): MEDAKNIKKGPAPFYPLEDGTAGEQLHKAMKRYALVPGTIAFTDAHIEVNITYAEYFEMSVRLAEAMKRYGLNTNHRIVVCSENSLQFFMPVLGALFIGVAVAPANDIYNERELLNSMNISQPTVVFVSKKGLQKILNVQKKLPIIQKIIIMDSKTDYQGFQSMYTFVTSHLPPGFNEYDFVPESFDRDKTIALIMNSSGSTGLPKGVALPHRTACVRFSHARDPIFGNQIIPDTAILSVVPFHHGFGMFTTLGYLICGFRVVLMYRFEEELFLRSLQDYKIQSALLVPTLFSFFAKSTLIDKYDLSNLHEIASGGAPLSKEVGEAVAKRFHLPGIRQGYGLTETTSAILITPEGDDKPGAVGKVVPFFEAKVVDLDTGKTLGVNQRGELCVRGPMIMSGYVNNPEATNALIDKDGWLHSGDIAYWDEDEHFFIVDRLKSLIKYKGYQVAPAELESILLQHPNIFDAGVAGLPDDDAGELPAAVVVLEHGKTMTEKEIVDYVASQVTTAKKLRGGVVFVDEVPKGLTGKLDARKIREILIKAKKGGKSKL
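Purified P. pyralis luciferase (10nM final) with 10uM D-luciferin and 10uM ATP (Km levels) in 50mM Tris acetate pH 7.5, 10mM Mg acetate, 0.01% Tween-20, 0.05% BSA; qHTS 6-point titration, ~60 µM downward; luminescence read.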
SMN2 splice up – enhancers of SMN2 splice variant expression | HEK293 SMN2-luciferase splicing reporter, luminescence, 30-36 h | Potency, µM (series often up to 46.1 µM), usual class: activators | hit rate 2.8% among 210,000 | AID 1458; note: nearly all actives have a fitted effect of over 55% in size
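HEK293 cells carry an SMN2 […]–luciferase reporter in which exon 7 inclusion puts luciferase in frame. Cells were plated 10-12 h before compound addition, then incubated 30-36 h at 37C. ONE-Glo luminescence was read; sodium butyrate at 4.5 mM final served as control.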
ELG1 genotoxic – genotoxicity induction in ELG1-luciferase HEK293T cells | HEK293T ELG1-luciferase reporter, luminescence, 16 h | Potency, µM (series often up to 46 µM), hits mostly activators | hit rate 1.3% among 330,000 | AID 504466; note: nearly all actives have a fitted effect of over 60% in size
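16 hr compound incubation (37 °C, 5% CO2) of HEK293T cells carrying luciferase-tagged ELG1; luciferase then measured by ONE-Glo luminescence after 30 min at RT.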
Rab9 promoter act – activates the Rab9 promoter. hit rate 2.8% among 320,000. Potency, µM (doses to about 9.22 µM), most hits filed as activators. Huh7 Rab9 promoter-luciferase reporter, luminescence, 24 h. AID 485297; note: nearly all actives have a fitted effect of over 60% in size
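Huh7 reporter line, Rab9 promoter upstream of luciferase. Compound exposure 24 h at 37 °C in reduced-serum medium with 10% FBS. Read-out: luminescence.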
Numbers stand for hits; – = inactive; ? = inconclusive; · = no result shown; [ ] = dose if it differs, or a comment. This is a sample that favours compounds with a hit; in the whole collection about 7.5% have one here. Calls come from the whole dose curve; as a rule, active = well fitted curve in the direction sought with a large enough effect; inconclusive = small, poorly fitted or top-dose-only effect, or another doubt; inactive = no such curve, though single readings can be large; an effect the other way counts as inactive or inconclusive.

SMILES	NPC1 prom act	FLuc modulator	SMN2 splice up	ELG1 genotoxic	Rab9 promoter act
CCn1c(C(=O)O)c(CC(=O)Nc2ccccc2OC)c2ccccc21	–	–	·	–	–
CCN(CC)S(=O)(=O)c1ccc(-n2cnc3cc(C)c(C)cc32)nc1	–	–	·	–	–
CC(Nc1nc(-c2ccc3c(c2)NC(=O)CO3)cs1)c1ccccc1 (stereo not given)	–	?	–	–	–
CCC(C)NC(=O)c1cc(-c2ccc3c(c2)OCO3)on1 (stereo not given)	0.891µM	3.38µM	·	?	0.447µM
CCn1cc(C(=O)N(C)c2ccc(C(C)C)cc2)c2cc(OC)c(OC)cc2c1=O	·	–	–	·	·
CCc1cc2cc(C(=O)Nc3ccc(F)cc3)sc2s1	?	?	–	–	2.5µM
Cc1ccc(NC(=O)c2ncn(-c3ccccc3)n2)c(Cl)c1	·	?	–	·	·
CCNC(=O)N(C)C[C@H]1N[C@@](Cc2ccccc2)(C(=O)OC)[C@H]2C(=O)N(C)C(=O)[C@@H]12	·	·	·	–	·
COc1ccc2nc(/N=C/c3c(C)[nH]n(-c4ccc(C)cc4)c3=O)sc2c1	–	7.57µM	?	–	–
COc1ccc(-c2nn(-c3ccccc3)cc2/C=N/n2cnnc2)cc1OC	–	19µM	?	–	–
O=C(Nc1cccc(OCC(=O)N2CCOCC2)c1)c1ccc(C(F)(F)F)cc1	–	15.1µM	·	–	–
O=C(N1CCOCC1)N1CCN(c2nc(-c3ccc(F)cc3)cs2)CC1	–	10.7µM	–	–	–
COc1ccccc1C(=O)N/C(=C\c1cn(S(=O)(=O)N(C)C)c2ccccc12)C(=O)NCCN1CCOCC1	–	–	·	–[9.26 µM]	–
CC(C)COc1ccc(C(=O)Nc2onc3c2CCCC3)cc1	·	0.338µM	–	·	·
COc1ccccc1NC1=C(C)C(=O)CC1	–	–	18µM	21µM	–
O=C(Nc1nc2c(s1)CCCC2=O)c1cnccn1	?	?	20µM	23µM	?
COc1ccc(C(=O)c2cc3c(cc2[N+](=O)[O-])OCCO3)cc1	–	–	·	–	–
CC(C)(CN)CN	·	·	–[9.22 µM]	·	·
CC(=O)Nc1ccccc1C(=O)C(=O)Nc1ccc(F)c(Cl)c1	3.98µM	–	·	?	3.16µM
O=C1OC(c2ccccc2)=N/C1=C\N1CCCCC1	2.82µM	9.53µM	?	?	3.55µM
COc1ccc(-c2cc(=O)n(-c3nc4ccccc4[nH]3)[nH]2)cc1	–	10.7µM	?	?	?
COc1cccc(OCc2cc(C(=O)N(C)C3CCOCC3)no2)c1	–	–	·	–	–
Cc1cc(C(=O)CSc2ccc(F)cc2)cc(C)c1O	–	19µM	·	?	–
CCCCOC(=O)c1cccc(NC(=O)/C=C/c2ccccc2Cl)c1	·	6.75µM	1.41µM	·	·
COc1cccc(-c2cc(C(=O)Nc3cccnc3Cl)no2)c1	–	–	–	?	–
SMILES	NPC1 prom act	FLuc modulator	SMN2 splice up	ELG1 genotoxic	Rab9 promoter act
O=C(Cn1c(=O)c2cccn2c2ccc(F)cc21)NCc1cccc(Cl)c1	·	–	·	·	·
CCOc1ccc(NC(=O)c2nn(C)cc2Br)cc1	?	7.6µM	·	?	3.2µM
NC(N)=N/N=C/c1ccccc1OC(F)F	–	–	–	–	–
COc1ccc(/C=C2\Cc3ccccc3C2=O)cc1OC	–	3.38µM	·	16.4µM	–
N#CCSc1nc2ccccc2o1	–	–	·	–	–
CSc1nc2c(cnn2-c2ccccc2)c(=O)n1N	?	?	?	–	–
O=C(N/N=C/c1ccccn1)c1cccc([N+](=O)[O-])c1	–	–	–	?	–
Clc1ccc(-n2nnc(-c3cccnc3)n2)cc1Cl	3.98µM	?	·	?	3.16µM
O=C1CC(c2nc3ccccc3[nH]2)CN1c1cccc(Cl)c1 (stereo not given)	·	–	–	·	·
COc1ccc(OC)c(CNc2ccc3c(c2)nc(C)n3C)c1	–	–	·	–	–
CCCCNC(=O)[C@H]1C[C@H]1[C@@H](O)[C@H](CO)NC(=O)[C@H](Cc1ccccc1)NC(=O)OC(C)(C)C	–	–	·	–	–
CCn1cc(C(=O)NCC(OC)OC)c(=O)c2cc(S(=O)(=O)N3CCC(C)CC3)ccc21	–	–	·	–	–
CC1CCCN(C(=O)c2ccc(-c3ccccc3Cl)o2)C1 (stereo not given)	3.5µM	8.5µM	·	15µM	2.5µM
O=C(Nc1cccnc1)c1ccccc1Oc1ccccc1	–	–[2.3 µM]	–	–	–
CC(=O)c1cc(-c2ccccc2)n(CCC(=O)NC(C)(C)C)c1C	–	–	–	–	–
Cc1cc(C(=O)Cn2nc(C(=O)O)c3ccccc3c2=O)c(C)n1C1CC1	–	–	–	–	–
c1ccc2oc(NC3=NCN(C4CCCCC4)CN3)nc2c1	2.5µM	?	·	?	?
c1cncc(CN=C2Nc3ccccc3CS2)c1	–	–	–	–	–
CS(=O)(=O)c1ccc2sc(NC(=O)c3cc4ccccc4o3)nc2c1	?	2.69µM	·	–	?
c1ccc(C2=NNC(=NCc3ccc4c(c3)OCO4)SC2)cc1	?	26.9µM	·	–	?
CCN(CC(=O)Nc1ccccc1OC)C(=O)c1cc(S(=O)(=O)N2CCCCCC2)ccc1OC	–	–	·	–	–
COc1cc(/C=C/[N+](=O)[O-])ccc1OC(=O)c1cc2ccccc2oc1=O	–	6µM	·	?	–
CC1C(=O)N2CCCc3cc(NC(=O)c4ccccc4Br)cc1c32 (stereo not given)	–	?	·	?	–
CC(c1nc2ccccc2n1Cc1ccccc1)N1CCCCC1 (stereo not given)	–	–	·	–	–
O=C(/C=C/c1ccccc1Cl)Nc1cccc(S(=O)(=O)NC2=NCCCCC2)c1	?	1.2µM	14.1µM	–	?
SMILES	NPC1 prom act	FLuc modulator	SMN2 splice up	ELG1 genotoxic	Rab9 promoter act
O=C(/C=C\c1ccccc1)Nc1nccs1	1.6µM	1.9µM	4µM	?	0.89µM
CCOc1ncccc1C(=O)Nc1ccc(-c2cn3ccsc3n2)cc1	–	–	–	–	–
S=C(NCCSCc1c(Cl)cccc1Cl)Nc1ccccc1	–	–	–	–	–
COc1ccc(-n2ncc3c(N4CCC(C(N)=O)CC4)ncnc32)cc1	3.5µM	15µM	–	–	2.8µM
O=C(NCCc1ccccc1)c1cc(Sc2ccc(F)cc2F)nc2ccccc12	·	–	·	·	·
Cc1ccc(Cn2nc(C)cc2C(=O)Nc2ccc(Cl)cc2)cc1	–	?	·	–	–
COC(=O)c1cn[nH]c1NC(=S)Nc1ccccc1C	?	7.6µM	–	?	3.5µM

Screening data: PubChem BioAssay, National Center for Advancing Translational Sciences (NCATS)
